Laboratory results reported in PubChem BioAssay AID1159580 (chemical genetic matrix, 2015).
Values joined by “and” are separate entries in the source; they are usually repeats but may differ in a detail not shown here. Identical values can stand only once. Out of some 5,500 compounds screened, about 2,000 (36%) were called active. Another 18% or so got no clear call; they are omitted. Cut-off read from the data, not from the text of the source: active = normalized growth mostly below about 0.91 (no sharp cut-off); inconclusive = no clear call, values can overlap the other calls; inactive = mostly above about 0.92. The list shows a part of the results.

Test: chemical genetic growth profiling, strain panel (AID 1159580);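 note: tested at 20 µM; growth read once vehicle control cultures reached saturation at 30 °C; 1 = growth at the plate median or of vehicle wells; lower values mean less growth of the strain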
Details: S. cerevisiae deletion strains, growth OD

Measured: normalized growth

CC1(C)S[C@@H]2[C@H](NC(=O)[C@H](NC(=O)N3CCNC3=O)c3ccccc3)C(=O)N2C1C(=O)O (stereo partly drawn)
inactive: locus YAL021C, strain ccr4, hits give low values 0.989 | locus YAL026C, strain drs2, hits give low values 0.984 | locus YAL030W, strain snc1, hits give low values 0.969 | locus YBL061C, strain skt5, hits give low values 0.971 | locus YBR009C, strain hhf1, hits give low values 0.995 | locus YBR021W, strain FUR4, hits give low values 1.04 | locus YBR023C, strain chs3, hits give low values 0.979 | locus YBR171W, strain sec66, hits give low values 0.974 | locus YBR229C, strain ROT2, hits give low values 1 | locus YBR231C, strain swc5, hits give low values 0.984 | locus YBR279W, strain paf1, hits give low values 0.993 | locus YCL011C, strain gbp2, hits give low values 0.964 | locus YCL016C, strain dcc1, hits give low values 0.986 | locus YCL029C, strain bik1, hits give low values 0.99 | locus YCL061C, strain MRC1, hits give low values 0.99 | locus YCL069W, strain vba3, hits give low values 0.996 | locus YCR088W, strain abp1, hits give low values 0.985 | locus YDL005C, strain med2, hits give low values 0.978 | locus YDL035C, strain GPR1, hits give low values 0.992 | locus YDL040C, strain nat1, hits give low values 0.984 | locus YDL074C, strain BRE1, hits give low values 1.06 | locus YDL101C, strain DUN1, hits give low values 0.998 | locus YDL134C, strain PPH21, hits give low values 1 | locus YDL185W, strain tfp1, hits give low values 0.952 | locus YDL192W, strain arf1, hits give low values 0.982 | locus YDR001C, strain nth1, hits give low values 0.975 | locus YDR069C, strain doa4, hits give low values 0.988 | locus YDR101C, strain arx1, hits give low values 1.03 | locus YDR137W, strain rgp1, hits give low values 0.977 | locus YDR159W, strain sac3, hits give low values 1 | locus YDR162C, strain NBP2, hits give low values 0.972 | locus YDR195W, strain ref2 0.995 | locus YDR297W, strain sur2, hits give low values 0.979 | locus YDR318W, strain mcm21, hits give low values 0.988 | locus YDR334W, strain swr1, hits give low values 0.935 | locus YDR335W, strain msn5, hits give low values 0.971 | locus YDR388W, hits give low values 0.987 | locus YDR392W, strain spt3, hits give low values 0.908 | locus YDR502C, strain sam2, hits give low values 1 | locus YEL003W, strain gim4, hits give low values 0.994 | locus YEL037C, strain rad23, hits give low values 0.984 | locus YEL061C, strain CIN8 (second series), hits give low values 0.984 | locus YEL061C, strain CIN8, hits give low values 0.996 | locus YER015W, strain faa2, hits give low values 0.971 | locus YER016W, strain bim1, hits give low values 1 | locus YER110C, hits give low values 0.982 | locus YER111C, strain swi4, hits give low values 0.983 | locus YER155C, strain BEM2 (second series), hits give low values 0.993 | locus YER155C, strain BEM2, hits give low values 1.01 | locus YER167W, strain BCK2, hits give low values 0.997 | locus YFR010W, strain ubp6, hits give low values 0.967 | locus YGL078C, strain dbp3, hits give low values 0.989 | locus YGL086W, strain mad1, hits give low values 1.02 | locus YGL167C, strain pmr1, hits give low values 0.987 | locus YGL173C, strain kem1, hits give low values 0.967 | locus YGL227W, strain vid30, hits give low values 0.994 | locus YGL240W, strain doc1, hits give low values 1 | locus YGL248W, strain PDE1, hits give low values 1.01 | locus YGL253W, strain hxk2, hits give low values 0.996 | locus YGR135W, strain pre9, hits give low values 0.95 | locus YGR252W, strain gcn5, hits give low values 1 | locus YHR013C, strain ard1, hits give low values 0.957 | locus YHR027C, strain rpn1, hits give low values 0.966 | locus YHR030C, strain SLT2, hits give low values 0.984 and 0.983 | locus YHR079C, strain IRE1 (second series), hits give low values 0.983 | locus YHR079C, strain IRE1, hits give low values 0.963 | locus YHR094C, strain hxt1, hits give low values 0.982 | locus YHR129C, strain ARP1, hits give low values 0.997 | locus YHR142W, strain chs7, hits give low values 0.955 | locus YHR200W, strain rpn10, hits give low values 0.989 | locus YIL066C, strain RNR3, hits give low values 0.99 | locus YIL073C, strain SPO22, hits give low values 0.902 | locus YIL125W, strain kgd1, hits give low values 1 | locus YIR030C, strain dcg1, hits give low values 0.969 | locus YJL092W, strain hpr5, hits give low values 0.988 | locus YJL095W, strain BCK1 (second series), hits give low values 0.989 | locus YJL095W, strain BCK1, hits give low values 1.04 and 0.971 | locus YJL115W, strain asf1, hits give low values 0.96 | locus YJL129C, strain trk1, hits give low values 1.01 | locus YJL134W, strain LCB3, hits give low values 0.993 | locus YJL154C, strain vps35, hits give low values 0.972 | locus YJL164C, strain tpk1, hits give low values 0.996 | locus YJL166W, strain qcr8, hits give low values 0.956 | locus YJL168C, strain set2, hits give low values 0.998 | locus YJL187C, strain SWE1 (second series), hits give low values 1 | locus YJL187C, strain SWE1, hits give low values 0.988 | locus YJR043C, strain POL32, hits give low values 1.03 | locus YJR066W, strain TOR1, hits give low values 0.966
